# Assay results taken from PubChem BioAssay (NCATS).
# Records with an inconclusive call do not appear. Active and inactive are the calls of the source. The call rests on the fitted dose curve; in most records, active means well fitted inhibition curve with a large enough effect; inconclusive means small, poorly fitted or top-dose-only effect; inactive means flat fitted curve, though single readings scatter.
# Columns and labels:
# Test in all cases: qHTS profiling for inhibitors of Plasmodium falciparum proliferation (AID 504749); further: nearly all actives have a fitted effect of over 60% in size
# CP250 = conditions: P. falciparum in erythrocytes, SYBR Green DNA, 72 h; series mostly up to 28.7 µM
# In short: (§1)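 P. falciparum-infected erythrocytes (0.3% parasitemia, 2.5% hematocrit final) were exposed to compounds for 72 h at 37 C in 5% CO2, then lysed with SYBR Green buffer overnight at room temperature; parasite DNA fluorescence was normalized to artemisinin and DMSO controls.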
# CP252 = conditions: P. falciparum in erythrocytes, SYBR Green DNA, 72 h; series mostly up to 28.7 µM
# In short: as §1
# CP260 = conditions: P. falciparum in erythrocytes, SYBR Green DNA, 72 h; series mostly up to 28.7 µM
# In short: as §1
# CP262 = conditions: P. falciparum in erythrocytes, SYBR Green DNA, 72 h; series mostly up to 28.7 µM
# In short: as §1
# CP265 = conditions: P. falciparum in erythrocytes, SYBR Green DNA, 72 h; series mostly up to 28.7 µM
# In short: as §1
# CP266 = conditions: P. falciparum in erythrocytes, SYBR Green DNA, 72 h; series mostly up to 28.7 µM
# In short: as §1
# CP268 = conditions: P. falciparum in erythrocytes, SYBR Green DNA, 72 h; series mostly up to 28.7 µM
# In short: as §1
# CP269 = conditions: P. falciparum in erythrocytes, SYBR Green DNA, 72 h; series mostly up to 28.7 µM
# In short: as §1
# CP286 = conditions: P. falciparum in erythrocytes, SYBR Green DNA, 72 h; series mostly up to 28.7 µM
# In short: as §1
# CP291 = conditions: P. falciparum in erythrocytes, SYBR Green DNA, 72 h; series mostly up to 28.7 µM
# In short: as §1
# CP297 = conditions: P. falciparum in erythrocytes, SYBR Green DNA, 72 h; series mostly up to 28.7 µM
# In short: as §1
# CP305 = conditions: P. falciparum in erythrocytes, SYBR Green DNA, 72 h; series mostly up to 28.7 µM
# In short: as §1
# CP315 = conditions: P. falciparum in erythrocytes, SYBR Green DNA, 72 h; series mostly up to 28.7 µM
# In short: as §1
# CP325 = conditions: P. falciparum in erythrocytes, SYBR Green DNA, 72 h; series mostly up to 28.7 µM
# In short: as §1
# CP329 = conditions: P. falciparum in erythrocytes, SYBR Green DNA, 72 h; series mostly up to 28.7 µM
# In short: as §1
# DFO2036 = conditions: P. falciparum in erythrocytes, SYBR Green DNA, 72 h; series mostly up to 28.7 µM
# In short: as §1
# DIV14 = conditions: P. falciparum in erythrocytes, SYBR Green DNA, 72 h; series mostly up to 28.7 µM
# In short: as §1
# DIV17 = conditions: P. falciparum in erythrocytes, SYBR Green DNA, 72 h; series mostly up to 28.7 µM
# In short: as §1
# CP256 = conditions: P. falciparum in erythrocytes, SYBR Green DNA, 72 h
# In short: as §1
# CP335 = conditions: P. falciparum in erythrocytes, SYBR Green DNA, 72 h
# In short: as §1
# Potency means the concentration at half of the fitted maximal effect.
Compound,Potency (CP250),Potency (CP252),Potency (CP260),outcome (CP262),Potency (CP265),Potency (CP266),Potency (CP268),Potency (CP269),Potency (CP286),Potency (CP291),Potency (CP297),Potency (CP305),Potency (CP315),Potency (CP325),Potency (CP329),Potency (DFO2036),Potency (DIV14),Potency (DIV17),Potency (CP256),Potency (CP335)
CCCOc1ccc2nc(NC(=O)OC)sc2c1,inactive,inactive,inactive,inactive,inactive,inactive,inactive,inactive,inactive,inactive,inactive,inactive,inactive,inactive,inactive,inactive,inactive,inactive,,
COC1C(OC(=O)/C=C/C=C/C=C/C=C/C(=O)O)CCC2(CO2)C1C1(C)OC1CC=C(C)C (stereo not given),,,,,,,3380 nM (active),,,8490 nM (active),,,1690 nM (active),7570 nM (active),601 nM (active),,379 nM (active),5360 nM (active),70.8 nM (active),
C=CCNC1=C2C[C@@H](C)C[C@H](OC)[C@H](O)[C@@H](C)/C=C(\C)[C@H](OC(N)=O)[C@@H](OC)/C=C\C=C(/C)C(=O)NC(=CC1=O)C2=O,2240 nM (active),1780 nM (active),2240 nM (active),,2000 nM (active),10700 nM (active),5360 nM (active),1690 nM (active),3550 nM (active),4260 nM (active),1690 nM (active),4780 nM (active),3790 nM (active),4260 nM (active),4260 nM (active),2000 nM (active),1510 nM (active),1200 nM (active),2240 nM (active),1690 nM (active)
